Consider 9 molecules from PubChem BioAssay (NCI).

The panel holds about 83,000 compounds, 20% with a hit somewhere; the sample as a whole holds those more often.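 Cell lines were cultured in 96-well plates, exposed to a single compound concentration, and assessed for percent growth 48 hours later.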 Unmarked numbers belong to inactive results. Active and inactive are the calls of the source. Rule for the calls: active = growth percent below 10; inactive = the rest.

Among the test systems are SR leukemia; RPMI-8226 leukemia; OVCAR-8 ovarian; OVCAR-5 ovarian; OVCAR-4 ovarian; SK-OV-3 ovarian; IGROV1 ovarian; OVCAR-3 ovarian; HS 578T breast; NCI/ADR-RES ovarian; T-47D breast; MDA-MB-435 melanoma; SW-620 colon; MCF7 breast; HCT-116 colon; HCC-2998 colon; KM12 colon; BT-549 breast.
Holding throughout (assay): NCI-60 one-dose screen, 48 h (100 = growth as untreated, 0 = no growth, -100 = all killed)
Common to all, as to conditions: 10 µM unless noted

For `O=C1C[C@H](N2C(=O)c3ccccc3S2(=O)=O)C2CO[C@@H]1O2`, the growth in the test with SR leukemia was 10.3%; with RPMI-8226 leukemia it was 91.1%; in the test on OVCAR-8 ovarian, 93.7%; with OVCAR-5 ovarian, 97.5%; in the test with OVCAR-4 ovarian it was 84.3%; in the test with SK-OV-3 ovarian, 98.5%. For the same molecule, the growth is 103% with IGROV1 ovarian; 86.9% in the test with OVCAR-3 ovarian; 102% in the test on HS 578T breast; 98.3% in the test with NCI/ADR-RES ovarian; 54.1% with T-47D breast; 95.7% in the test on MDA-MB-435 melanoma. Moreover, the growth in the test with SW-620 colon was 56.1%; in the test on MCF7 breast, 23.1%; in the test on HCT-116 colon, 42.7%; with HCC-2998 colon it was 99.3%; in the test on KM12 colon, 102%.

Take `CCNS(=O)(=O)c1ncnc2nc[nH]c12`: the growth is 101% with SR leukemia; 92% in the test with RPMI-8226 leukemia; 114% in the test on OVCAR-8 ovarian; 102% in the test on OVCAR-5 ovarian; 102% with OVCAR-4 ovarian; 108% with SK-OV-3 ovarian. Further, the growth was 96.9% with IGROV1 ovarian; 113% in the test on OVCAR-3 ovarian; 144% with HS 578T breast; 99.7% with NCI/ADR-RES ovarian; 104% in the test with T-47D breast; 101% in the test with MDA-MB-435 melanoma. For the same molecule, the growth is 101% in the test on SW-620 colon; 102% with MCF7 breast; 117% with HCT-116 colon; 114% in the test on HCC-2998 colon; 119% in the test on KM12 colon.

`CCN(CC)CC(O)CNc1c2ccc([N+](=O)[O-])cc2nc2cc(OC)c(OC)cc12` (stereo not drawn): the growth is -7.08% (active) in the test on SR leukemia; -13.8% (active) in the test with RPMI-8226 leukemia; -2.1% (active) in the test with OVCAR-8 ovarian; 10% in the test with OVCAR-5 ovarian; -39.3% (active) in the test with OVCAR-4 ovarian; -42.5% (active) with SK-OV-3 ovarian. Besides, the growth is -39.9% (active) in the test with IGROV1 ovarian; -37.7% (active) with OVCAR-3 ovarian; -18.2% (active) in the test on HS 578T breast; 51.7% in the test with NCI/ADR-RES ovarian; -69.8% (active) in the test on BT-549 breast; -88.4% (active) in the test with MDA-MB-435 melanoma. For the same molecule, the growth with SW-620 colon is 4.13% (active); in the test with MCF7 breast, -22.9% (active); with HCT-116 colon, -23.5% (active); in the test on HCC-2998 colon, -68.2% (active); in the test with KM12 colon it was -37.5% (active).

With `COc1ccc(S(=O)(=O)NCCNc2nccc(-c3c(-c4cccc(N)c4)nc4sccn34)n2)cc1`, the growth in the test with SR leukemia is 107%; in the test with RPMI-8226 leukemia, 96%; in the test with OVCAR-8 ovarian, 98.2%; with OVCAR-5 ovarian, 121%; with OVCAR-4 ovarian, 82.4%; in the test with SK-OV-3 ovarian, 108%. For the same molecule, the growth is 98% with IGROV1 ovarian; 100% with OVCAR-3 ovarian; 97.9% in the test on HS 578T breast; 101% in the test with NCI/ADR-RES ovarian; 82.8% with BT-549 breast; 103% with MDA-MB-435 melanoma. Further, the growth was 113% with SW-620 colon; 90.8% in the test on MCF7 breast; 98% with HCT-116 colon; 122% in the test on HCC-2998 colon; 64.6% with KM12 colon.

With `Brc1cccc(-c2cc(-c3ccc4c(c3)OCCO4)[nH]n2)c1`, the growth in the test with SR leukemia was 31.4% [25 µM]; with RPMI-8226 leukemia, 20.8% [25 µM]; with OVCAR-8 ovarian, 29.7% [25 µM]; with OVCAR-5 ovarian, 39.8% [25 µM]; in the test on OVCAR-4 ovarian, 58.6% [25 µM]; in the test with SK-OV-3 ovarian, 39.5% [25 µM]. Moreover, the growth is 30.2% [25 µM] with IGROV1 ovarian; -7.07% [25 µM] (active) in the test on OVCAR-3 ovarian; 30% [25 µM] with HS 578T breast; 4.14% [25 µM] (active) in the test on NCI/ADR-RES ovarian; 41.7% [25 µM] in the test with BT-549 breast; -40.2% [25 µM] (active) with MDA-MB-435 melanoma. Moreover, the growth in the test on SW-620 colon is 28.7% [25 µM]; in the test with MCF7 breast, 10.6% [25 µM]; in the test on HCT-116 colon, 21% [25 µM]; with HCC-2998 colon, 44.6% [25 µM]; in the test on KM12 colon it was 22.9% [25 µM].

As for `CCCCNP1(NCCCC)=NP(NCCCC)(NCCCC)=NP(NCCCC)(NCCCC)=NP(NCCCC)(NCCCC)=N1`, the growth in the test on SR leukemia is -51.8% (active); in the test with RPMI-8226 leukemia it was -41.7% (active); in the test on OVCAR-8 ovarian it was 16.7%; in the test on OVCAR-5 ovarian, 16.7%; with OVCAR-4 ovarian, 16.9%; with SK-OV-3 ovarian it was 7.65% (active). Moreover, the growth is 30.7% in the test on IGROV1 ovarian; -48.7% (active) in the test on OVCAR-3 ovarian; -7.98% (active) with HS 578T breast; 97.2% in the test with NCI/ADR-RES ovarian; -5.86% (active) in the test with T-47D breast; 6.7% (active) in the test on MDA-MB-435 melanoma. For the same molecule, the growth was 6.12% (active) in the test with SW-620 colon; -7.14% (active) in the test on MCF7 breast; 0.711% (active) with HCT-116 colon; -24.9% (active) in the test on HCC-2998 colon; -24.7% (active) with KM12 colon.

In the case of `CC(=O)C1=C(O)C=C2Oc3c(C(=O)/C=C/c4c(Cl)cccc4Cl)c(O)c(C)c(O)c3[C@]2(C)C1=O`, the growth in the test on SR leukemia was -31% (active); in the test on RPMI-8226 leukemia it was -17.7% (active); in the test with OVCAR-8 ovarian it was -18.9% (active); in the test on OVCAR-5 ovarian, -3.17% (active); in the test with OVCAR-4 ovarian it was 7.41% (active); in the test with SK-OV-3 ovarian, -30.9% (active). In addition, the growth in the test on IGROV1 ovarian was -8.78% (active); in the test on OVCAR-3 ovarian, -30.6% (active); with HS 578T breast, -18.1% (active); in the test with NCI/ADR-RES ovarian it was -23.4% (active); in the test with BT-549 breast, -28.9% (active); with MDA-MB-435 melanoma, -11.6% (active). Moreover, the growth is 5.36% (active) in the test on SW-620 colon; -11.2% (active) in the test with MCF7 breast; -26.8% (active) with HCT-116 colon; -59.6% (active) in the test on HCC-2998 colon; -12.1% (active) in the test on KM12 colon.

Take `O=C1Nc2ccc(Br)cc2C12CC(c1ccccc1)=NN2` (stereo not drawn): the growth with SR leukemia is 12.5%; with RPMI-8226 leukemia, 28.3%; in the test on OVCAR-8 ovarian it was 61%; in the test with OVCAR-5 ovarian, 82%; in the test with OVCAR-4 ovarian, 67.5%; in the test with SK-OV-3 ovarian, 48.4%. Also, the growth is 52.6% in the test with IGROV1 ovarian; 24.1% with OVCAR-3 ovarian; 47% in the test on HS 578T breast; 40.8% in the test on NCI/ADR-RES ovarian; 47.8% in the test on BT-549 breast; -21.1% (active) with MDA-MB-435 melanoma. Moreover, the growth was 18.6% in the test with SW-620 colon; 18.3% in the test on MCF7 breast; 22.9% in the test on HCT-116 colon; 75.2% in the test on HCC-2998 colon; 30.6% in the test on KM12 colon.

Consider `CCCCCC(=O)Oc1ccc(/C(=C(\C)c2ccccc2)c2ccc(OCCN(CC)CC)cc2)cc1`, for which the growth with SR leukemia was 17.7%; with RPMI-8226 leukemia, 46.5%; in the test with OVCAR-8 ovarian, 81.9%; with OVCAR-5 ovarian, 87.6%; with OVCAR-4 ovarian, 84%; in the test with SK-OV-3 ovarian, 75.2%. Moreover, the growth in the test with IGROV1 ovarian was 75.9%; in the test on OVCAR-3 ovarian, 86.6%; in the test on HS 578T breast, 35.6%; in the test with NCI/ADR-RES ovarian, 74.2%; with T-47D breast, 39%; in the test with MDA-MB-435 melanoma, 70.3%. Also, the growth is 70.8% with SW-620 colon; 29.6% in the test with MCF7 breast; 50.7% in the test on HCT-116 colon; 88.1% with HCC-2998 colon; 62% in the test with KM12 colon.
